Experimental findings from PubChem BioAssay (NCATS) are described below.

Inconclusive results are not listed. Where a call stands in place of a potency, no number is given. Activity calls are given as the source filed them. The call rests on the fitted dose curve; in most records, active means well fitted cell-killing curve with a large enough effect; inconclusive means small, poorly fitted or top-dose-only effect, or effect the other way; inactive means no such curve, though single readings can be large or run the other way.
Potency means the concentration at half of the fitted maximal effect.

The nature of this experiment: Quantitative High-Throughput drug screen in 47 multiple myeloma cell lines against the NCATS MIPE library collection: OPM1_PLB cell viability assay (AID 1918989). Further: nearly all actives have a fitted effect of over 40% in size. As to conditions: CellTiter-Glo, 48 h; series mostly up to 45.8 µM. An excerpt:
PI: Beverly A. Mock Ph.D.
Laboratory of Cancer Biology and Genetics,
Center for Cancer Research, National Cancer Institute,
National Institute of Health, Bethesda, Maryland
Drug resistance and disease progression are common in multiple myeloma (MM) patients, underscoring the need for new therapeutic combinations. […] We hypothesized that effective combinations would reduce MYC expression and enhance p16 activity. […] These preclinical data identify potentially useful drug combinations for evaluation in drug-resistant MM and reveal potential mechanisms of combined drug sensitivity.
Described herein is the primary MIPE qHTS used to cherrypick compounds. Validated compounds were then further tested for potential synergistic activiy.
[1] Peat TJ, Gaikwad SM, Dubois W, Gyabaah-Kessie N, Zhang S, Gorjifard S, Phyo Z, Andres M, Hughitt VK, Simpson RM, Miller MA, Girvin AT, Taylor A, Williams D, D'Antonio N, Zhang Y, Rajagopalan A, Flietner E, Wilson K, Zhang X, Shinn P, Klumpp-Thomas C, McKnight C, Itkin Z, Chen L, Kazandijian D, Zhang J, Michalowski AM, Simmons JK, Keats J, Thomas CJ, Mock BA. Drug combinations identified by high-throughput screening promote cell cycle transition and upregulate Smad pathways in myeloma. Cancer Lett. 2023 Aug 1;568:216284. doi: 10.1016/j.canlet.2023.216284. Epub 2023 Jun 24. PMID: 37356470; PMCID: PMC10408729.
SEQUENCE No. (e.g., 1, 2, 3, etc.); […] (e.g., Cells, Incubation, Reagent, etc.); VALUE and DESCRIPTION.
1; Cells; 5 uL; white, solid bottom 1536-well Greiner assay plate.
2; Compounds; 23 nL; Kalypsis pin tool (Wako USA) equipped with a 1536-well pin head to transfer to the assay plates.
3; Incubation; 48 hours; 37C incubation.
4; Reagent;5uL; CellTiter Glo (Promega).
5; Detector; 425V; Luminescence; Viewlux PerkinElmer.
NOTES (numbers refer to Sequence numbers above)
1. The cell-based screening methods employed in this study were like those previously published. Briefly, the corresponding myeloma cell lines were screened in 1,536-well plates with 500 cells, 5-uL per well for inhibition of cell viability (assessed by measuring ATP levels with CellTiterGlo).
2. NCATS MIPE 4.0 library of approved and investigational drugs were added using the Kalypsis pin tool. Wells treated with DMSO only for 100% viability and media only for 0% viability were used as controls.
3. The assay plates were covered and incubated for 48 hours in a 37C, 5% CO2 incubator with controlled humidity.
4. After 48 hours, CellTilter-GloTM luminescent substrate mix (Promega) reagent was added to the assay plate and plates we incubated for 5 min at room temperature.
5. Signal was measured as median relative luminescence units on a ViewLux (PerkinElmer) multiplate reader.
[1] Heske CM, Davis MI, Baumgart JT, Wilson K, Gormally MV, Chen L, Zhang X, Ceribelli M, Duveau DY, Guha R, Ferrer M, Arnaldez FI, Ji J, Tran HL, Zhang Y, Mendoza A, Helman LJ, Thomas CJ. Matrix Screen Identifies Synergistic Combination of PARP Inhibitors and Nicotinamide Phosphoribosyltransferase (NAMPT) Inhibitors in Ewing Sarcoma. Clin Cancer Res. 2017 Dec 1;23(23):7301-7311. doi: 10.1158/1078-0432.CCR-17-1121. Epub 2017 Sep 12. PMID: 28899971; PMCID: PMC6636827.
Take `Clc1ccccc1C(c1ccccc1)(c1ccccc1)n1cccn1`: the Potency result was “inactive”.
The same measure for `O=c1[nH]c2ccccc2n1C1CCN(Cc2ccc(-c3[nH]c4cc5ncnc5cc4nc3-c3ccccc3)cc2)CC1`: 2640 nM (active).
The same measure for `CC(C)N(CCNC(=O)CN1CCCC1=O)C(C)C`: “inactive”; for `c1ccc(CCCN2CCN(CCOC(c3ccccc3)c3ccccc3)CC2)cc1`: 20900 nM (active); for `CCCN1CCO[C@@H]2c3cc(O)ccc3OC[C@@H]21`: “inactive”.
The same measure for `CC(C)[C@]12O[C@@H]1[C@@H]1O[C@]13[C@]1(O[C@H]1C[C@@H]1C4=C(CC[C@@]13C)C(=O)OC4)[C@H]2O`: “inactive”; for `CN(C)NC(=O)CCC(=O)O`: “inactive”.
Consider `CC(=O)O[C@@]12CO[C@H]1C[C@H](O)[C@@]1(C)C(=O)[C@H](O)C3=C(C)[C@@H](O)C[C@@](O)([C@@H](OC(=O)c4ccccc4)[C@@H]21)C3(C)C`, for which the Potency is 1320 nM (active).
In the case of `COc1cc2cc(c1Cl)N(C)C(=O)C[C@H](OC(=O)C(C)C)[C@]1(C)O[C@H]1[C@H](C)[C@@H]1C[C@@](O)(NC(=O)O1)[C@H](OC)C=CC=C(C)C2`, the Potency result is “inactive”.
The same measure for `C[C@H]([C@H](O)CCC(C)(C)O)[C@H]1CC[C@@]2(O)C3=CC(=O)[C@@H]4C[C@@H](O)[C@@H](O)C[C@]4(C)[C@@H]3CC[C@]12C`: “inactive”; for `CO[C@H]1CCC(O[C@H]2C[C@H]([C@]3(C)CC[C@]4(C[C@H](O)[C@@H](C)[C@@H]([C@@H](C)C=C(C)C(=O)[C@H](C)C[C@H](C)C(=O)O)O4)O3)O[C@]3(O[C@@H]([C@H]4O[C@@](O)(CO)[C@H](C)C[C@H]4C)C[C@H]3C)[C@H]2C)O[C@H]1C` (stereo not given in full): 418 nM (active).
For the compound `CC(C)(O)C=CC(=O)[C@](C)(O)[C@H]1[C@H](O)C[C@]2(C)[C@@H]3CC=C4[C@@H](C=C(O)C(=O)C4(C)C)[C@]3(C)C(=O)C[C@@]12C`, the Potency was 105 nM (active).
`CC(N[C@H]1C[C@H]1c1ccccc1)c1ccc2c(c1)OCCO2` (stereo not given in full): the Potency result is “inactive”.
The same measure for `CC1(N2CCC(n3c([C@@H]4CCCNC4)nc4ccccc43)CC2)CCCCCCC1`: 7430 nM (active); for `COCC1(CO)C(=O)C2CCN1CC2` (stereo not given): 2090 nM (active).
Take `CC(=O)OCC1=C(C(=O)O)N2C(=O)[C@@H](N)[C@@H]2SC1`: the Potency result is “inactive”.
As to `Cc1ccccc1-n1c(Cn2ncc3c(N)ncnc32)nc2cccc(C)c2c1=O`, the Potency is 148 nM (active).
Regarding `CC(C)N[C@@H]1CCn2c(=O)[nH]c3cccc(c32)[C@@H]1O`, the Potency is 11800 nM (active).
The same measure for `CC[C@@H]1[C@@H](C)O[C@@](O)([C@@H](C)[C@H](O)[C@H](C)[C@H]2OC(=O)C=CC=C[C@@H](C)[C@@H]([C@@H](C)[C@@H](O)[C@H](C)[C@@]3(O)C[C@H](O[C@H]4C[C@H](O)[C@H](O)[C@H](C)O4)[C@H](CC)[C@@H](C)O3)OC(=O)C=CC=C[C@@H]2C)C[C@H]1O[C@H]1C[C@H](O)[C@H](O)[C@H](C)O1`: 1050 nM (active); for `CC[C@@]1(O)C(=O)OCc2c1cc1n(c2=O)Cc2cc3ccccc3nc2-1`: 833 nM (active).
Consider `CCN1C[C@]2(OC(=O)c3ccccc3NC(C)=O)CC[C@H](OC)[C@@]34[C@H]5CC6[C@@H](OC)C[C@](O)(C(C[C@@H]23)[C@@H]14)[C@@]5(O)[C@@H]6OC`, for which the Potency result is “inactive”.
The same measure for `CCN(CC)C(=O)c1ccc(C2=CC3(CCNCC3)Oc3cccc(O)c32)cc1`: “inactive”.
The same measure for `C=C[C@@H]1CN2CCC1C[C@H]2[C@H](O)c1ccnc2ccccc12` (stereo not given in full): 16600 nM (active); for `Cc1c(C(=O)c2cccc3ccccc23)c2cccc3c2n1[C@H](CN1CCOCC1)CO3`: 23500 nM (active); for `C[C@]12CCC(=O)C(O)=C1CC[C@@H]1[C@H]3CCC(=O)[C@@]3(C)CC[C@@H]12`: “inactive”.
The same measure for `COc1cccc2c1[C@]13CCN(CC4CC4)[C@H](C2)[C@]1(OC)CCC(=O)C3`: “inactive”; for `c1cc2c(cc1[C@H]1OC[C@H]3[C@H]1CO[C@H]3c1ccc3c(c1)OCO3)OCO2`: “inactive”.
On to `CC(C)(C)[C@]1(O)C[C@@H]2OC(=O)C[C@@]23C(=O)O[C@@H]2OC(=O)[C@H](O)C213` (stereo not given in full), for which the Potency result is “inactive”.
The same measure for `CCCC[N+]1(C)[C@H]2CC(OC(=O)[C@H](CO)c3ccccc3)C[C@H]1[C@H]1O[C@H]12` (stereo not given in full): “inactive”; for `COc1cc([C@@H]2c3cc4c(cc3[C@@H](O)C3COC(=O)C32)OCO4)cc(OC)c1O` (stereo not given in full): 52.6 nM (active); for `C[C@@]12OC(=O)[C@]1([C@@H](O)[C@@H]1C=CCCC1)NC(=O)[C@H]2CCCl`: 1 nM (active).
The same measure for `COC[C@H]1OC(=O)c2coc3c2[C@@]1(C)C1=C(C3=O)[C@@H]2CC[C@H](O)[C@@]2(C)C[C@@H]1OC(C)=O`: 332 nM (active).
For `CCOC(=O)c1c(C(C#N)=CN)c2ccc(Cl)c(Cl)c2n1C`, the Potency entry was “inactive”.
The same measure for `C#CC1(O)CCC2C3CCC4=CC(=O)CCC4(C)C3CCC21C` (stereo not given): “inactive”; for `C=CCON=C(C[C@H]1O[C@@H]2O[C@]3(C)CC[C@@H]4[C@H](C)CC[C@@H]([C@H]1C)[C@@]24OO3)[C@H]1O[C@@H]2O[C@]3(C)CC[C@H]4[C@H](C)CC[C@@H]([C@@H]1C)[C@@]24OO3`: 526 nM (active).
The same measure for `CC(=CCCC1=CCC(C2=CC(=O)OC2O)OC1O)CCC1=C(C)CCCC1(C)C` (stereo not given): 11800 nM (active); for `COc1ccc2c(c1)CN(C)CC2c1ccc(Cl)c(Cl)c1` (stereo not given): 18700 nM (active).
The same measure for `CC1=C(O)C(=O)C=C2C1=CC=C1[C@@]2(C)CC[C@@]2(C)[C@@H]3C[C@](C)(C(=O)O)CC[C@]3(C)CC[C@]12C`: 743 nM (active); for `C1=C2CCCN[C@H]2[C@@H]2C[C@H]1[C@@H]1CCCCN1C2`: “inactive”.
Turning to `C[C@]12COC(=O)C[C@@H]1CC[C@@H]1[C@H]2CC[C@@]2(C)[C@H]1CC[C@]2(C)O`, the Potency result is “inactive”.
